From publication doi:10.1101/2023.07.10.548322 come the findings set out here.

This assay addresses alpha-synuclein (aSyn) WT (human, UniProt P37840 1-140). Briefly: RNA Bind-n-Seq. The note with it: ssRNA.
In turn, GGCGGGGGGUGA showed a binding signal of 43.8 enrichment score.

Sequence UAGGUUGGGGGU yielded a binding signal of 46.4 enrichment score. The figure for UGUGGGCGGGAG is 54.6 enrichment score; for GGCGGUUGUUGG it is 46.4 enrichment score. The figure for GUGUAGGUGGGG is 43.8 enrichment score; for AUGGGGUGGGCG it is 41.1 enrichment score.

Consider AGUGGGGGGGAG, for which the binding signal is 43.8 enrichment score. The figure for CGUGGGGAGUGG is 41.1 enrichment score; for GAGGUGGAGGGU it is 57.4 enrichment score. Sequence UGAUGGGGGUGG showed a binding signal of 43.8 enrichment score. On to GGAGGAGGCGGU, for which the binding signal was 41.1 enrichment score.

UGGGUUUGGGGG: the binding signal amounted to 46.4 enrichment score. The figure for UUGGGCGGGUAG is 49.1 enrichment score; for GGUUGGGAGCGG it is 43.8 enrichment score; for GUGGGGAAGGGU it is 49.1 enrichment score. The sequence GUGGAGAGGUGG showed a binding signal of 54.6 enrichment score. The figure for AGUGCGGGGGGG is 49.1 enrichment score. The figure for GUGGAUGGCGGG is 49.1 enrichment score. The figure for AGUGGGGGGGUG is 43.8 enrichment score; for GGGGAUGGUAGG it is 43.8 enrichment score; for GAGGAGGGUGGG it is 57.4 enrichment score.

AUGGGAGUGGGG returned a binding signal of 43.8 enrichment score. The figure for AGGGGUUUUGGG is 43.8 enrichment score.

In the case of CGUGGGAGGGGG, the binding signal amounted to 43.8 enrichment score.

GGGGUGAGGUGU had a binding signal of 41.1 enrichment score. The figure for UGGGGGUGGAUG is 43.8 enrichment score; for UGGGUGGGAAGG it is 43.8 enrichment score; for UGGGUGGGUGGG it is 46.4 enrichment score. The figure for AAGGGGCGGAGG is 54.6 enrichment score; for AGUGGGUGUGGA it is 49.1 enrichment score. The figure for GGGGGUGGUGUU is 49.1 enrichment score; for UUGGGUGGAGGG it is 46.4 enrichment score; for GUGGGGGGGGCA it is 43.8 enrichment score.
